About 1,300 (0.39%) of roughly 330,000 compounds were called active. This is one part of a sample in which actives are shown more often than they occur.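 The calls were made as follows: active = percent inhibition above a cutoff equal to the mean of all tested compounds plus 3 SD (cut at about 15% in these data); inactive = the rest.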
Molecular target: Protein-arginine deiminase type-4 (Homo sapiens) (UniProt Q9UM07)
Experiment: human PAD4 inhibitors, primary screen, biochemical, fluorescence polarization, 1536-well format (AID 485272);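 also: 0% = PAD4 with RCA probe and DMSO and 100% = probe without PAD4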
Details: recombinant PAD4, RCA probe fluorescence polarization; at 6.36 µM; hits give high values

Sequence of Protein-arginine deiminase type-4 (Homo sapiens) (Q9UM07 whole entry, looked up): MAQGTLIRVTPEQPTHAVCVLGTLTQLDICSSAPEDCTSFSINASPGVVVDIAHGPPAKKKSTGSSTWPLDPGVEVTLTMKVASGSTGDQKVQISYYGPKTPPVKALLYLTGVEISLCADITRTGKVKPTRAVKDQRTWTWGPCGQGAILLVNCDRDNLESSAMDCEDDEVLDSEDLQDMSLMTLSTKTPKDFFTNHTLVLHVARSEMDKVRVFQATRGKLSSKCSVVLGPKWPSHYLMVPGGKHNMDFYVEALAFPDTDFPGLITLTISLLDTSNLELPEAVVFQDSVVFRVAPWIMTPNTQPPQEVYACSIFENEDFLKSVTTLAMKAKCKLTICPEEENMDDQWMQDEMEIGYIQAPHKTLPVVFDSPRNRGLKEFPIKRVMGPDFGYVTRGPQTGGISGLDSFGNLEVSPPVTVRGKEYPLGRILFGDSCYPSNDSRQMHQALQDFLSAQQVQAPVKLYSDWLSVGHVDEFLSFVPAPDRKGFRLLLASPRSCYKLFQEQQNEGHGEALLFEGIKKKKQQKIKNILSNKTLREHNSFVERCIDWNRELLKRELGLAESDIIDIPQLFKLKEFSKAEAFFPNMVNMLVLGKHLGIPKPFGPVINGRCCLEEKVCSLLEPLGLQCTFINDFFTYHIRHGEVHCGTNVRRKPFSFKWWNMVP

inhibition, active:
O=c1[nH]n(-c2ccc([N+](=O)[O-])cc2)c(=O)c2ccccc12 31.3%
Oc1ccc(N=Cc2c(O)ccc3ccccc23)cc1 69.9%
COCCOC(=O)c1sc(=S)n(CCOC)c1N 40.9%
C=CCN(C(=O)Nc1ccc2oc(C)nc2c1)c1ccccc1 39.8%
Cn1c(Nc2cccc(Cl)c2)nc2ccccc21 22.6%
CCCCNC(=O)C1(c2ccc(OC)cc2)CCOCC1 26.1%
Cc1nn(Cc2ccccc2)c(C)c1CNC(=O)c1ccc(F)c(S(=O)(=O)N2CCOCC2)c1 27.9%
Nc1ccc2nc3c(=O)[nH]c(=S)[nH]c3nc2c1 31.8%
CC(C)C(NC(=O)c1ccc(Cl)cc1)C(=O)O (configuration not stated) 33.2%
COc1ccc(-c2nc(CS(=O)CC(=O)NCc3ccccn3)c(C)o2)cc1 (configuration not stated) 30.3%
O=C(Nc1ccccc1Cl)/C(Cl)=C(\Cl)S(=O)c1ccccc1 (configuration not stated) 16.5%
COc1ccc(C2NC(=S)NC3=C2CCc2ccccc23)cc1OC (configuration not stated) 19.6%
CCN1CC=C2C(C#N)=C(N)C(C#N)(C#N)[C@H](c3ccoc3)[C@H]2C1 30.4%
CCCCNC(=O)Nc1c(C)cc(SC#N)cc1C 39.1%
COc1ccc(S(=O)(=O)N2CCOCC2)cc1NC(=O)CSc1ncnc2ccccc12 18.5%
Nc1ccc(Nc2ccccc2)cc1 20.8%
CCc1nnc(SCc2cccc(F)c2)nc1CC 24.2%
Cc1c(-c2nn(C)c(=O)c3ccccc23)oc2ccc(F)cc2c1=O 35.8%
Cc1nc(Cl)c2oc3ccccc3c2n1 15.3%

inhibition, inactive:
Cc1ccc(S(=O)(=O)N(CC(=O)Nc2cccnc2)c2ccc(Br)cc2)cc1 1.31%
COc1ccc([C@@H]2[C@@H]3C(=O)N(C(C)(C)C)C(=O)[C@@H]3[C@]3(Cc4ccccc4)C(=O)N(c4cccc(Br)c4)C(=O)N23)cc1 0.18%
O=C(CN1CCCCCC1)Nc1ccc(Br)cc1[N+](=O)[O-] 0.42%
CCC(CO)Oc1cc(NCc2ccccc2)c2ncn(C3CCCC3)c2c1 (configuration not stated) -6.94%
Cc1ccc(Nc2ccccc2N)cc1 -6.09%
COC(=O)c1c(C)oc2ccc(N(C(=O)Oc3ccccc3)S(=O)(=O)c3ccccc3)cc12 -4.57%
CCOc1ccc(Br)cc1S(=O)(=O)Nc1ccc(C(=O)OC(C)C(=O)N(C)c2ccccc2)cc1 (configuration not stated) 2.93%
CC1(C)N=C(c2ccccn2)C(C)(C)N1O -1.6%
CCOC(=O)CSc1nncc2ccc(OC)c(OC)c12 -1.97%
CCOC(=O)c1csc(NC(=O)c2ccc(S(=O)(=O)N3CCCC3)cc2)n1 -3.23%
Cc1cc(Nc2ccccc2)n(C(=O)c2ccc(N)cc2)n1 -3.04%
CN(C(=O)CN1C(=O)CCSc2ccc(S(=O)(=O)N3CCCC3)cc21)c1ccccc1 -3.61%
Cc1cc(C)c2c(Cn3ccnc3)cc(=O)oc2c1 -4.75%
COc1ccc(S(=O)(=O)N2CCOCC2)cc1NC(=O)CSc1nnc(NC2CC2)s1 -2.8%
Cc1cc(N=Nc2ccc3ccccc3c2)ccc1O 1.91%
COc1cc2ccccc2cc1C(=O)Nc1ccc(N2CCOCC2)cc1 7.08%
Cc1ccc(-c2nn(-c3ccccc3)cc2/C=C2\SC(=S)N(CCCCCC(=O)O)C2=O)o1 -0.43%
CC(NC(=O)c1ccc(Cl)cc1)C(=O)N1CCCCC1 (configuration not stated) -2.13%
O=C(Cn1c2[n+](c3ccc(C(F)(F)F)cc31)CCCCC2)Nc1c(F)cccc1F -5.07%
O=C(NCCc1ccc(F)cc1)c1n[nH]c2ccccc12 -0.12%
COc1ccc(C)cc1Nc1nc(C)nc2c1oc1ccccc12 1.33%
COc1cc(C(=O)NCc2cc3cc(Cl)ccc3n2C)cc(OC)c1OC 0.12%
Cc1c2cnn(CC(=O)NCc3ccccn3)c(=O)c2c(C)n1Cc1ccc(Cl)cc1 1.37%
CC1(OC(=O)CCc2ccccc2)C(=O)C=C2C=C(c3ccc(C#N)cc3)N(CCc3ccccn3)C=C2C1=O (configuration not stated) -12.6%
Cc1cc(C)n(-c2nnc(C)n2NC(=O)c2cccc(Cl)c2)n1 -3.56%
C[N+](C)(C)CCOP(=O)([O-])OC[C@H](O)CO 0.71%
COC(=O)C1=C(C)NC(=S)NC1c1ccc(OCC(=O)N2CC(C)OC(C)C2)c(OC)c1 (configuration not stated) -1.31%
COc1ccccc1OCCC(=O)OCC(=O)NC(=O)NC(C)(C)C 6.96%
COc1ccc(S(=O)(=O)N2CCCCCC2)cc1C(=O)OCC(=O)Nc1cc(C)on1 -6.43%
COc1cc(C(=O)N2C(=O)c3cccc(N)c3C2=O)cc(OC)c1OC -3.66%
COc1ccc(-c2cn3ccc(C)cc3n2)cc1 -3.72%
COc1ccc([C@H]2CC(=O)C=C(c3ccc(CO)cc3)C2)cc1 1.09%
CN(C)N1C(N)=C(C#N)C(c2ccc(Br)cc2)C2=C1CCCC2=O (configuration not stated) -7.04%
CC(=O)c1ccc(S(=O)(=O)NCc2nnnn2-c2ccccc2)cc1 7.61%
COc1ccc(NC(=O)CSc2nc3ccccc3c(=O)n2C)cc1 -0.44%
C=C1CCC(N(O)c2cc(C)on2)C(=C)CCC2C1CC2(C)C (configuration not stated) -6.2%
O=C(N/C(=C\c1ccc([N+](=O)[O-])cc1)C(=O)N1CCCCC1)c1ccco1 2.37%
CCN(C(=O)CSc1nc(N)cc(=O)[nH]1)C1CCS(=O)(=O)C1 (configuration not stated) -0.69%
Cc1nn(-c2ccccc2)c(C)c1NC(=O)COC(=O)c1cc(Cl)ccc1O 2.71%
CCOC(=O)c1cc(NC(=O)SCC(=O)O)c(C)nc1C 2.33%
COc1ccccc1CNC(=O)C1CCN(S(C)(=O)=O)CC1 3.16%
Clc1ccc(CSc2nnc3c(n2)[nH]c2ccccc23)cc1 -2.24%
Cc1ccc2c(c1)N(C(=O)CCC(=O)NCc1cccnc1)CCO2 -2.36%
COc1ccc(OCc2ccc(-c3nc4ccccc4c(=O)n3N)o2)cc1 1.08%
Cc1cc(NS(=O)(=O)c2ccc(NC(=S)NC(=O)c3ccc(F)cc3Cl)cc2)no1 -2.99%
O=C(CSc1nc2ccccc2c(=O)n1Cc1ccc(F)cc1)NCC1CCCO1 (configuration not stated) -1.2%
CCCCN(C)CCNC(=O)CSCc1ccc(C)cc1 -2.21%
COc1cccc(-c2nc(CS(=O)CC(=O)NCc3ccc(F)cc3)c(C)o2)c1 (configuration not stated) 0.77%
COc1cc(OC)c(C(=O)Nc2ccc(N(C)C)cc2)cc1OC -1.49%
O=C(NC(=S)Nc1cc(C(F)(F)F)ccc1N1CCOCC1)c1ccc(-c2cccc(Cl)c2)o1 -0.46%
C#CCOCCOCCOCCNc1nc(N2CCN(C(=O)C([C@@H](C)O)n3cc([C@@H](N)CCCCN)nn3)CC2)nc(N2CCN(C(=O)[C@H](CCCCN)n3cc(CN)nn3)CC2)n1 (some centres not stated) 4.78%
O=C(CSc1nc2ccccc2c(=O)n1-c1ccc(F)cc1)NC1CC1 1.54%
CCOC(=O)CN(C(=O)COc1nc(C)cc(C)c1C#N)c1ccc(Cl)cc1 5.17%
Cc1cc(C)cc(NC(=O)CN2C(=O)c3ccccc3C2=O)c1 4.21%
CCOC(=O)N1CCC(NC(=O)CCc2ccccc2)CC1 1.67%
O=C(NCCCN1CCN(c2ccc(F)cc2)CC1)Nc1ccc([N+](=O)[O-])cc1 -8.31%
COc1ccc(CNC(=O)COc2cccnc2[N+](=O)[O-])cc1 1.13%
O=C1CCN(Cc2ccc([N+](=O)[O-])cc2)CCN1[C@H](CO)Cc1ccccc1 -1.9%
COc1ccc(C(=O)NCc2ccccc2C)cc1S(=O)(=O)NC1CCCC1 1.48%
COc1cccc(NC(=O)C2C(c3ccccc3)C2(Cl)Cl)c1 (configuration not stated) -7.27%
COc1ccc(-n2c(C)cc(C(=O)CN3C(=O)NC4(CCc5ccccc54)C3=O)c2C)cc1 (configuration not stated) 1.38%
Cc1cccc(CN2CCN(Cc3cnn(-c4ccccc4F)c3)CC2CCO)n1 (configuration not stated) 8.78%
O=C(Nc1ccc(N2CCOCC2)cc1)c1cccc(S(=O)(=O)N2CCOCC2)c1 -3.19%
O=C(CNC1CCCCC1)NCC1(c2ccccc2)CCCC1 -2.33%
O=C(NC1CCCCC1)c1ccc(-c2ccc(Cl)cc2)o1 0.31%
COC(=O)c1ccc(NC(=O)CSc2nncn2-c2cccnc2)cc1 6.18%
CC(=O)Nc1ccccc1Sc1ccc2c3c(cccc13)C(=O)N(c1ccc(C)cc1)C2=O 1.13%
Nc1cc(N)nc(SCc2cccc(F)c2)n1 -6.07%
Cc1c(C(=O)Nc2cccc(Cl)c2)cn2c(nc3ccccc32)c1C#N -8.49%
CCCc1c(C)nc2c(Br)cccc2c1Cl 2.17%
CCOc1ccc(S(=O)(=O)N2CCC(C(=O)NCc3ccccn3)CC2)cc1Cl -2.62%
Cc1nn(C)cc1C(=O)c1ccccc1 -3.44%
CC(=O)C(C)n1cnc2scc(-c3ccc(C)cc3)c2c1=O (configuration not stated) -5.08%

Reference: PubChem BioAssay AID485272 (The Scripps Research Institute Molecular Screening Center, 2010)
